Results filed as inconclusive are left out. Active and inactive are the calls of the source. The call rests on the fitted dose curve; in most records, active means well fitted curve in the direction sought with a large enough effect; inconclusive means small, poorly fitted or top-dose-only effect, or another doubt; inactive means no such curve, though single readings can be large; an effect the other way counts as inactive or inconclusive.
Tests used:
[1] = MultiTox-Fluor Cytotoxicity Assay - LYMP1-001 - Dead Cells (AID 946)
Summary of the method: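 LYMP1-001 lymphoblastoid cells (2500/well) treated 16 h at 37 C. Dead-cell protease cleavage of bis-AAF-R110 read at Ex/Em 485/520. Normalized to DMSO and 15 uM tetraoctylammonium bromide; AC50 from Hill fits.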

[2] = MultiTox-Fluor Cytotoxicity Assay - LYMP1-001 - Live Cells (AID 947)
[3] = Cell Viability - LYMP1-002 - Assay at 16 hr (AID 948)
Summary of the method: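 LYMP1-002 human lymphoblastoid cells, 2500/well; 5 hr 37 C; cpd 16 hr 37 C; CellTiter-Glo 30 min RT; luminescence (ATP). Concentration-response, Hill-fit AC50. Pos ctrl tetraoctylammonium bromide.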

[4] = MultiTox-Fluor Cytotoxicity Assay - LYMP1-002 - Live Cells (AID 955)
Summary of the method: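 After 16 h compound exposure at 37 C, live LYMP1-002 lymphoblastoid cells (2500/well) were quantified by cleavage of cell-permeant GF-AFC substrate, read at 405/510 nm after 60 min. Concentration-response fitted with Hill equation for AC50.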

[5] = MultiTox-Fluor Cytotoxicity Assay - LYMP1-002 - Dead Cells (AID 960); further: nearly all actives have a fitted effect of over 60% in size
Summary of the method: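 Dead-cell fluorescence (Ex/Em 485/520) after 16 h compound exposure at 37 C of LYMP1-002 lymphoblastoid cells in complete medium; AC50 by Hill equation, with data scaled between DMSO and 15 uM tetraoctylammonium bromide.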

[6] = MultiTox-Fluor Cytotoxicity Assay - LYMP1-003 - Dead Cells (AID 961); further: nearly all actives have a fitted effect of over 70% in size
Summary of the method: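 LYMP1-003 human lymphoblastoid cells (2500/well) exposed to compound 16 h at 37 C in complete medium; dead-cell protease read with bis-AAF-R110 fluorescence (Ex/Em 485/520) after 60 min at room temperature. Normalized to DMSO and 15 uM tetraoctylammonium bromide; AC50 from Hill fit.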

[7] = MultiTox-Fluor Cytotoxicity Assay - LYMP1-003 - Live Cells (AID 962);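 further: cytotoxic hits lower the live-cell protease signal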
Summary of the method: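 Live-cell protease activity (GF-AFC substrate, 405/510 nm, 60 min at room temperature) after 16 h, 37 C compound exposure of human lymphoblastoid LYMP1-003 cells; concentration-response fitted to the Hill equation for AC50.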

[8] = Cell Viability - LYMP1-003 - Assay at 24 hr (AID 963)
Summary of the method: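 Concentration-response qHTS: ATP loss measured by CellTiter-Glo luminescence after 24 h compound exposure at 37 C. Cells were LYMP1-003 human lymphoblastoid, 2500 per well. AC50 derived via standard Hill equation modeling.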

[9] = Cell Viability - LYMP1-003 - Assay at 40 hr (AID 964); further: series mostly up to about 92 µM; nearly all actives have a fitted effect of over 60% in size
Summary of the method: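 Viability is taken as cellular ATP, read by CellTiter-Glo luminescence after 40 h of compound exposure at 37 C. Cells: human lymphoblastoid line LYMP1-003 at 2500/well; AC50 values derived by Hill-equation fitting of concentration-response data.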

[10] = Cell Viability - LYMP2-003 (AID 965);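 further: cells exposed to compounds for 24 h before reading; nearly all actives have a fitted effect of over 50% in size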
Summary of the method: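 CellTiter-Glo luminescence (cellular ATP) after 24 h compound exposure at 37 C in complete medium; 2500 cells/well, 5 h settling beforehand. Concentration-response fitted to standard Hill equation for AC50. Tetraoctylammonium bromide served as positive control.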

Measured: Potency

C1CCC2OC2C1 (stereo not given)
inactive: all assays above

CCCCC(CC)CNCC(CC)CCCC (stereo not given)
inactive: all assays above

CCCCCCCN
inactive: all assays above

CCC(O)C(C)(C)C (stereo not given)
inactive: all assays above

CC(=O)c1ccc([N+](=O)[O-])cc1
inactive: all assays above

Nc1ccccc1[N+](=O)[O-]
inactive: all assays above

CCN(Cc1ccccc1)c1ccccc1
inactive: all assays above

CCOCCO
inactive: all assays above

Source: PubChem BioAssay (NCATS)
